# Molecular target: Casein kinase I isoform gamma-3 (Homo sapiens) (UniProt Q9Y6M4);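 further: mean inhibition of CK1-g3, GSK PKIS screen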
# Details: at 1 µM
# Casein kinase I isoform gamma-3 (Homo sapiens), sequence (Q9Y6M4 whole entry, looked up, canonical isoform): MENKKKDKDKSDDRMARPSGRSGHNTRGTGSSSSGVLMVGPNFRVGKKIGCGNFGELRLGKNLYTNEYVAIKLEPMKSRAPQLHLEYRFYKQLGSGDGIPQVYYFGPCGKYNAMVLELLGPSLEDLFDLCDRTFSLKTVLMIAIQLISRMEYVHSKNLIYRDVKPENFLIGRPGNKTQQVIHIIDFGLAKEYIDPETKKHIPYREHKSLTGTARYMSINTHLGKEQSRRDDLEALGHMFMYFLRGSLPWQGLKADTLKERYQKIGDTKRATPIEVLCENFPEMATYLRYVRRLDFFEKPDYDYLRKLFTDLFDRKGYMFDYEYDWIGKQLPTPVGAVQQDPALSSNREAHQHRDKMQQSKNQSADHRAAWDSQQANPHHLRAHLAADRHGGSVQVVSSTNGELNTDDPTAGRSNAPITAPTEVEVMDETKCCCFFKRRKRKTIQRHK
row,Compound,inhibition
1,Cc1ccc(O)cc1Nc1ccnc2cc(-c3ccccn3)ccc12,6.72%
2,NS(=O)(=O)c1ccc(Nc2ncc(-c3ccccc3)o2)cc1,3.96%
3,COc1cccc(-n2ncc3c(N/N=C/c4ccc(F)cc4)ncnc32)c1,3.4%
4,CCc1nn2ncccc2c1-c1ccnc(NC2CC2)n1,0.68%
5,COc1ccc(CNC(=O)c2ccc(-c3cc(-c4nnc(C)o4)ccc3C)cc2)cc1,0.83%
6,CCCN(CCS(C)(=O)=O)Cc1ccc(-c2ccc3ncnc(Nc4ccc(OCc5cccc(F)c5)c(Cl)c4)c3c2)o1,1.11%
7,Cc1ccc2c(-c3ccnc(Nc4ccccc4)n3)c(-c3ccc(F)cc3)nn2n1,51.5%
8,COc1cc(/C=N/Nc2ncnc3[nH]ncc23)ccc1O,20%
9,FC(F)(F)c1cccc(-c2nn3ncccc3c2-c2ccnc(Nc3ccc4c(c3)OCCO4)n2)c1,4.56%
10,O=S(=O)(CCNCc1ccc(-c2ccc3ncnc(Nc4ccc(OCc5cccc(F)c5)c(Cl)c4)c3c2)o1)c1ccccc1,5.14%
11,CCn1c(-c2nonc2N)nc2c(C#CC(C)(C)O)ncc(OC3CCNCC3)c21,3.15%
12,COc1ccc2c(-c3ccnc(Nc4cccc(OC(F)(F)F)c4)n3)cnn2n1,6.47%
13,CC(C)(CO)CNC(=O)c1ccc2c(c1)/C(=N/Nc1ccc(S(N)(=O)=O)cc1)C(=O)N2,8.37%
14,NC(=O)c1sc(-n2cnc3ccc(C(F)(F)F)cc32)cc1OCc1ccccc1Br,2.37%
15,COC(=O)Nc1nc2ccc(Oc3ccc(NC(=O)Nc4cccc(Cl)c4)cc3)cc2[nH]1,1.25%
16,CS(=O)(=O)CCNCc1ccc(-c2ccc3ncnc(Nc4ccc(OCc5ccccc5)c(C(F)(F)F)c4)c3c2)o1,2.56%
17,COc1ccc2[nH]c3c4[nH]c5ccc(OC)cc5c4c4c(c3c2c1)C(=O)NC4=O,5%

# Molecular target: Cyclin-dependent kinase 1 (Homo sapiens) (UniProt P06493);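 further: enzyme assay on the CDK1/cyclin B complex, reported as mean percent inhibition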
# Sequence (P06493 whole entry, looked up): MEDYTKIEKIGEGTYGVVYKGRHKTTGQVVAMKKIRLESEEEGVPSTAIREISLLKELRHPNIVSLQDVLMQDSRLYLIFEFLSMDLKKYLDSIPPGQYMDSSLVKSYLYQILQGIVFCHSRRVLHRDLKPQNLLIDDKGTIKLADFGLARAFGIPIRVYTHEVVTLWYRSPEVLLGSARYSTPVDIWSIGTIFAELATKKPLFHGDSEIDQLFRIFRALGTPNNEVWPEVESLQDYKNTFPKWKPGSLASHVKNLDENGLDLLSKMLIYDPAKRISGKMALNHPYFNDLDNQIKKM
# Details: at 0.1 µM
row,Compound,inhibition
1,CC1=C(C(=O)Nc2cc(Cl)c3[nH]ncc3c2)C(c2ccc(C(F)(F)F)cc2)CC(=O)N1 (stereo unspecified),-0.73%
2,c1cc(-c2cnn3nc(N4CCOCC4)ccc23)nc(NC2CC2)n1,2.3%
3,CC(C)COC(=O)c1ccc2c(c1)/C(=C/Nc1ccc(S(N)(=O)=O)cc1)C(=O)N2,36.9%
4,Fc1ccc(-c2cc(-c3c[nH]nc3-c3ccccn3)ccn2)cc1,0.86%
5,COC(=O)c1sc(-n2cnc3cc(OC)c(OC)cc32)cc1OCc1ccccc1C(F)(F)F,-0.15%
6,Nc1ncc(-c2cccc(S(N)(=O)=O)c2)c2scc(-c3ccc(F)c(Cl)c3)c12,1.33%
7,Fc1ccc(-c2nn3ncccc3c2-c2ccnc(Nc3ccc4c(c3)OCCO4)n2)cc1,0.14%
8,COc1cc(Nc2nccc(Nc3ccc4c(C)n[nH]c4c3)n2)cc(OC)c1OC,0.71%
9,O=C(O[C@H]1CN[C@H](C#Cc2cc3ncnc(Nc4ccc(Cc5ccccc5)cc4)c3s2)C1)N1CCOCC1,0.31%
10,Nc1nc(-c2ccc(F)cc2)c(-c2ccc3ncccc3n2)s1,3.94%
11,COc1ccc(-c2nn3ncccc3c2-c2ccnc(Nc3ccc4c(c3)OCCO4)n2)cc1,0.5%
12,CNC(=O)c1cncc(/C=C/c2ccccc2Cl)c1,0.47%
13,CCn1c(-c2nonc2N)nc2ccccc21,-0.3%
14,N#Cc1c(NC(=O)CN2CCOCC2)sc2c1CCCC2,4.8%
15,NS(=O)(=O)c1ccc(N/N=C2\C(=O)Nc3ccc4ncccc4c32)cc1,61.3%
16,Nc1nc(-c2cccc(Cl)c2)c(-c2ccc3ncccc3n2)s1,0.61%
17,c1ccc(-c2nc3n(c2-c2ccc4c(c2)OCO4)CCC3)nc1,0.17%

row,Compound,inhibition
1,Cc1ccc(O)cc1Nc1ccnc2cc(-c3ccccn3)ccc12,0.02%
2,NS(=O)(=O)c1ccc(Nc2ncc(-c3ccccc3)o2)cc1,19.7%
3,COc1cccc(-n2ncc3c(N/N=C/c4ccc(F)cc4)ncnc32)c1,9.55%
4,CCc1nn2ncccc2c1-c1ccnc(NC2CC2)n1,2.52%
5,COc1ccc(CNC(=O)c2ccc(-c3cc(-c4nnc(C)o4)ccc3C)cc2)cc1,1.08%
6,CCCN(CCS(C)(=O)=O)Cc1ccc(-c2ccc3ncnc(Nc4ccc(OCc5cccc(F)c5)c(Cl)c4)c3c2)o1,2.23%
7,Cc1ccc2c(-c3ccnc(Nc4ccccc4)n3)c(-c3ccc(F)cc3)nn2n1,-0.23%
8,COc1cc(/C=N/Nc2ncnc3[nH]ncc23)ccc1O,2.77%
9,FC(F)(F)c1cccc(-c2nn3ncccc3c2-c2ccnc(Nc3ccc4c(c3)OCCO4)n2)c1,1.58%
10,O=S(=O)(CCNCc1ccc(-c2ccc3ncnc(Nc4ccc(OCc5cccc(F)c5)c(Cl)c4)c3c2)o1)c1ccccc1,0.29%
11,CCn1c(-c2nonc2N)nc2c(C#CC(C)(C)O)ncc(OC3CCNCC3)c21,2.33%
12,COc1ccc2c(-c3ccnc(Nc4cccc(OC(F)(F)F)c4)n3)cnn2n1,5.27%
13,CC(C)(CO)CNC(=O)c1ccc2c(c1)/C(=N/Nc1ccc(S(N)(=O)=O)cc1)C(=O)N2,37.2%
14,NC(=O)c1sc(-n2cnc3ccc(C(F)(F)F)cc32)cc1OCc1ccccc1Br,-0.53%
15,COC(=O)Nc1nc2ccc(Oc3ccc(NC(=O)Nc4cccc(Cl)c4)cc3)cc2[nH]1,-0.02%
16,CS(=O)(=O)CCNCc1ccc(-c2ccc3ncnc(Nc4ccc(OCc5ccccc5)c(C(F)(F)F)c4)c3c2)o1,0.28%
17,COc1ccc2[nH]c3c4[nH]c5ccc(OC)cc5c4c4c(c3c2c1)C(=O)NC4=O,0.17%

# Reference: ChEMBL document CHEMBL1961873, “Compounds: GSK PKIS; Assays: Nanosyn kinase panel” (2012)
